RecA splice inh – Mtb RecA intein splicing inhibition; actives 0.75% (n = 290,000); cell-free RecA intein splicing, fluorescence; AID 2221; inhibition, % (test concentration not listed); in the data active means inhibition above about 30%;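 further: 0% = vehicle wells and 100% = reference inhibitor control wells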
BJeLR lethal – BJeLR cell viability loss | BJeLR (HRASV12) viability, CellTiter-Glo ATP luminescence, 48 h | inhibition, % (no concentration beside the values) | actives 0.17% (n = 300,000) | AID 1554; in the data active means inhibition above about 50%
PrPC TRFRET – inhibitors of human cell surface prion protein PrPC | actives 0.43% (n = 370,000) | P04156 | inhibition, % at 13.8 µM | AID 720596 | TR-FRET read-out; in the data active means inhibition above about 24%; further: 0% = median of the test wells and 100% = reference compound wells
Mtb FBA inh – inhibitors of M. tuberculosis fructose-bisphosphate aldolase; P9WQA3; purified M. tuberculosis FBA, fluorescence read-out; inhibition, % at 1 µM; actives 2.3% (n = 360,000); AID 588726;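 further: 0% = vehicle and 100% = reference inhibitor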
GDH-TPI counter-1 – inhibits GDH-TPI coupling enzymes, artifact for Mtb FBA screen. GDH-TPI coupled enzyme counterscreen, NADH absorbance. inhibition, % at 4.8 µM. actives 1.2% (n = 360,000); in the data active means inhibition above about 30%;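 further: 0% = DMSO wells and 100% = wells lacking the enzyme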
Mtb FBA inh conf – Mtb FBA inhibition, confirmed; shares compounds with Mtb FBA inh; purified M. tuberculosis FBA, fluorescence read-out; inhibition, % at 1 µM; actives 78% (n = 5,600); AID 651616;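 further: 0% = vehicle wells and 100% = reference inhibitor wells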
GDH-TPI counter-2 – GDH-TPI inhibition counter-screen for FBA inhibitors | GDH-TPI coupled enzyme counterscreen, fluorescence | actives 81% (n = 5,600) | shares compounds with Mtb FBA inh | inhibition, % at 1 µM; in the data active means inhibition above about 10%
GDH-TPI DR – GDH-TPI dose response counter-screen for Mtb FBA | shares compounds with Mtb FBA inh | GDH-TPI coupled enzyme assay, fluorescence, artifact counterscreen | IC50, µM | actives 79% (n = 170) | AID 652145; call rule not given here
* = called active by the depositor; i = inactive; x = no result shown; + = active, no number. Compounds with a hit are over-represented: about 4.2% of the library has one in this group of screens. Unless noted, no stated cut-off is given here; in the data, active means inhibition above about 27%; inactive means the rest.

SMILES	RecA splice inh	BJeLR lethal	PrPC TRFRET	Mtb FBA inh	GDH-TPI counter-1	Mtb FBA inh conf	GDH-TPI counter-2	others
O=C(Nc1ccc2oc(-c3ccccc3)nc2c1)c1ccncc1	1	8	12	0	11	x	x
COc1cc(NC(=O)Nc2ccc(Cl)c(Cl)c2)c(C(=O)O)cc1OC	0	8	-3	104*	5	49*	47*
COc1ccc(OC)c(S(=O)(=O)N2CCC(C(=O)NCC3COCCO3)CC2)c1 (stereo unspecified)	x	x	-1	x	x	x	x
O=C(O)c1ccc(Nc2nc3ccccc3nc2NS(=O)(=O)c2ccc(F)cc2)cc1	-3	9	8	46*	33*	+	156*
OCCCNc1ncnc2sc(-c3ccccc3)cc12	1	17	-4	30*	23	55*	45*
Cc1cc(N/N=C/c2ccccc2)nc(N2CCOCC2)n1	-1	6	-3	-1	26	x	x
Cc1ccccc1N(CC(=O)NC1CCCC1)C(=O)C1(C)CC(=O)N=C2C=CC=CN21 (stereo unspecified)	2	3	1	74*	12	104*	94*
O=C(/C=C/c1ccc(Cl)cc1Cl)c1nc2ccccc2[nH]1	-1	-11	4	-2	14	x	x
C=CCOc1cccc(/C=N/NC(=O)C(=O)NCc2ccco2)c1	-3	-2	15	-2	18	x	x
CS(=O)(=O)c1ccc2nc(NC(=O)c3ccc(NS(=O)(=O)c4ccc(F)c(F)c4)cc3)sc2c1	-3	3	3	71*	60*	79*	82*
CCCC1CCC2(CC1)CCC2OC(=S)Nc1ccccc1Br (stereo unspecified)	x	x	-2	x	x	x	x
CCOC(=O)c1sc(C)c2c(=O)n(CCc3ccccc3)nnc12	12	3	-3	-7	-2	x	x
Cc1cc(/C=C(\C#N)C(=O)NCc2ccccc2)cc(C)c1O	1	-12	1	-14	7	x	x
C=CCOc1ccc2c3c(c(=O)oc2c1)CCCC3	x	x	-2	74*	5	+	+
Cc1c(O)ccc2c3c(c(=O)oc12)CCC(C)C3 (stereo unspecified)	-19	7	3	103*	12	+	+
S=C(SCc1c(Cl)cccc1Cl)N1CCSCC1	x	x	-5	x	x	x	x
O=c1c2ccccc2[nH]c2ccc(O)cc12	i	-5	4	28*	-6	+	+
Cc1cc(N2CCOCC2)nc2ccc(NC(=S)NC(C)C)cc12	-12	-13	-6	37*	8	108*	96*
COC(=O)C(Cc1ccccc1)NC(=O)C(CC(C)C)NC(=O)OC(C)(C)C (stereo unspecified)	-2	-13	-1	-2	12	x	x
CC(C)CNc1oc(-c2ccco2)nc1C#N	-1	-6	-3	72*	7	97*	80*
Cc1ccc(NS(=O)(=O)Cc2ccccc2)nc1	1	1	5	60*	4	171*	142*
CC(=O)Nc1ccc(S(=O)(=O)NCCc2cn3nc(C)c(C)nc3n2)cc1	-103	4	-3	43*	5	59*	49*
O=C(O)/C(=C\c1ccc(Cl)cc1)c1ccc(S(=O)(=O)N2CCCC2)s1	x	x	-1	2	8	x	x
CC1CCC2C(C1)Nc1c(C(=O)O)cccc1C2(C)C (stereo unspecified)	0	1	4	77*	9	23	11*
CCCC(C)NC(=O)CC1Oc2ccccc2NC1=O (stereo unspecified)	x	x	-4	x	x	x	x
SMILES	RecA splice inh	BJeLR lethal	PrPC TRFRET	Mtb FBA inh	GDH-TPI counter-1	Mtb FBA inh conf	GDH-TPI counter-2	others
Cc1ccc(NC(=O)C(=O)c2cn(CC(=O)N3CCCCC3)c3ccccc23)cc1	2	1	2	-2	26	x	x
CCN(CC)c1nc2cc(OC)ccc2cc1C#N	-21	-3	-7	32*	17	50*	35*
Cc1cc(-n2c(C)cc(C(=O)COc3ccc4ccc(=O)oc4c3)c2C)no1	-1	-3	-1	28*	3	60*	59*
O=C(COc1ccc2c(c1)oc(=O)c1ccccc12)NCCCN1CCOCC1	2	13	-3	98*	5	93*	78*
COc1ccc(C2SCC(=O)N2c2c(C)n(C)n(-c3ccccc3)c2=O)cc1OC (stereo unspecified)	0	7	-3	47*	-1	58*	45*
CC1(C)CC(CCNS(=O)(=O)c2ccccc2)(c2ccccc2)CCO1 (stereo unspecified)	3	-1	4	4	5	x	x
N#Cc1nc(COc2ccc(-c3ccccc3)cc2)oc1NCCCN1CCOCC1	15	8	0	-3	-11	x	x
Cc1ccc2nc(NCCNC(=O)c3ccccc3)c(C#N)cc2c1	-28	-6	-2	48*	3	189*	144*
CC1CCCC(C)N1CC(O)COC1CCC(C(C)(C)C)CC1 (stereo unspecified)	-1	6	6	29*	-6	112*	98*
Cc1c(O)ccc2c(CN3CCN(CCO)CC3)cc(=O)oc12	-309	6	3	74*	14	69*	63*
O=C(NNC(=O)c1cc(-c2ccco2)nc2ccccc12)c1ccccc1	-3	5	-13	50*	3	68*	61*
COc1ccc(-c2c(C)oc3c(CN4CCOCC4)c(O)ccc3c2=O)cc1	-1	0	-1	104*	10	60*	51*
O=C(Nc1cccc2ccccc12)N1CCN(c2ncccn2)CC1	0	-3	10	50*	7	+	+
CC1CCCN(Cc2c(O)ccc3c(=O)c(-c4nc5ccccc5s4)c(N)oc23)C1 (stereo unspecified)	0	2	3	33*	39*	136*	84*
CCCn1nc2cc(C(=O)NCCc3ccc(C)cc3)ccc2c1OCC	1	1	1	55*	4	64*	67*
c1ccc2oc(-c3ccc4nc[nH]c4c3)nc2c1	-3	6	-1	60*	9	+	169*
Cc1nc(Cn2c3ccc(NC(=S)NC4CCCCC4)cc3c(=O)n2C)cs1	x	x	7	28*	12	73*	49*
N=c1c(C(=O)NC2CCCCC2)cc2c(=O)n3ccccc3nc2n1Cc1ccccc1	i	-8	-16	55*	0	167*	134*
O=C(NCCN1C(=O)C2C3C=CC(C3)C2C1=O)c1cc(F)cc(F)c1 (stereo unspecified)	x	x	-3	x	x	x	x
COc1ccc2oc(C(=O)Nc3nnc(C)s3)c(C)c2c1	x	x	-4	29*	23	81*	63*
O=C(NCCc1ccccc1)c1ccccc1NS(=O)(=O)N1CCCC1	3	-7	10	27	-6	x	x
COc1ccc(CNC(=O)O[C@H]2CC[C@@]34CCCN3C(=O)CCC[C@H]4C2)cc1OC	x	x	6	x	x	x	x
CCOC(=O)[C@]12CCCC3=C1N(CCC3)C(=O)[C@@H](CC(=O)N1CCCC1)C2	x	x	-6	x	x	x	x
